Our source for the outcome and AC50 values is PubChem BioAssay (EPA / NIEHS).

The target of test [1] is Estrogen-related receptor gamma (Homo sapiens) (UniProt P62508). The test is described as follows: ATG_ERRg_TRANS: Attagene TRANS-FACTORIAL HepG2 Assay for human Estrogen-Related Receptor gamma (ERRg) (AID 2282977).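 Further: hits increase reporter signal over DMSO so potencies reflect activators.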 The conditions noted are these: HepG2 Attagene TRANS reporter, ERRg transactivation. A digest of the protocol:
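Exogenous NR-Gal4 chimera activity was assessed in HepG2 cells bearing transfected GAL4-UAS reporters. After 24 h dosing, total RNA underwent RT-PCR, fluorescent primer extension and HpaI digestion before capillary electrophoresis, with gain of signal scored against DMSO.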

Test [2] concerns the target Glucocorticoid receptor (Homo sapiens) (UniProt P04150). Description: ATG_GR_TRANS: Attagene TRANS-FACTORIAL HepG2 Assay for human Glucocorticoid Receptor (GR) (AID 2282978).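 Further: activators score as hits since higher reporter transcript over DMSO is fitted.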 To be noted: HepG2 Attagene TRANS GR reporter, mRNA transcription. A digest of the protocol:
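Multiplexed TRANS reporter system, HepG2; 24 h exposure; RNA → oligo(dT) RT → reporter-specific PCR → 6-FAM primer extension → HpaI cut → CE fluorescence. Gain-of-signal vs DMSO.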

Test [3] deals with Bile acid receptor (Homo sapiens) (UniProt Q96RI1). The test is described as follows: ATG_FXR_TRANS: Attagene TRANS-FACTORIAL HepG2 Assay for Farnesoid X Receptor (FXR) (AID 2282979).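 Further: hits raise reporter mRNA above DMSO so AC50 marks FXR activation.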 The conditions noted are these: HepG2 Attagene TRANS FXR-GAL4 reporter transcription. A digest of the protocol: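 Chimeric FXR-GAL4 activity in transiently transfected human HepG2 liver cells is scored as induction of reporter mRNA after 24 h of dosing. Detection uses RT-PCR with fluorescent labelling and capillary electrophoresis, with DMSO serving as baseline.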

Test [4] has as its target Oxysterols receptor LXR-alpha (Homo sapiens) (UniProt Q13133). The test is described as follows: ATG_LXRa_TRANS: Attagene TRANS-FACTORIAL HepG2 Assay for human Liver X Receptor alpha (LXRa) (AID 2282980). To be noted: HepG2 Attagene TRANS reporter, LXRa transactivation. A digest of the protocol:
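Transient HepG2 transfectants, 24 h dosing, RT-PCR/CE mRNA reporter quantitation; gain-of-signal vs DMSO.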

For test [5], the target named is Oxysterols receptor LXR-beta (Homo sapiens) (UniProt P55055). The test is described as follows: ATG_LXRb_TRANS: Attagene TRANS-FACTORIAL HepG2 Assay for human Liver X Receptor beta (LXRb) (AID 2282981). To be noted: HepG2 Attagene TRANS GAL4-LXRb reporter, mRNA. A digest of the protocol:
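After 24 h of chemical treatment, transfected HepG2 cells yield total RNA; reporter cDNA is PCR-amplified, FAM-labelled, HpaI-cut and run on capillary electrophoresis. Signal reflects chimeric LXRb-Gal4 activity on GAL4-UAS reporters.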

Test [6] is described as follows: ATG_M_06_TRANS: Attagene TRANS-FACTORIAL HepG2 Assay for M06 Transcription Factor (Internal Marker) (AID 2282983).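 Further: reporter transcript level by RT-PCR then capillary electrophoresis fluorescence.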 To be noted: HepG2 Attagene TRANS M06 internal marker reporter. In a few lines: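 Human liver HepG2 cells bearing transiently transfected chimeric NR-GAL4 reporter units were treated with chemicals for 24 h. Total RNA was reverse-transcribed, reporter sequences amplified and labelled, then quantified by capillary electrophoresis. Activity was fitted upward relative to DMSO.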

Test [7] can be described thus: ATG_M_32_TRANS: Attagene TRANS-FACTORIAL HepG2 Assay for M32 Transcription Factor (Internal Marker) (AID 2282984).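 Further: transcript level of a background control reporter unit measured by RT-PCR and capillary electrophoresis.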 The conditions noted are these: HepG2 Attagene TRANS M32 internal marker reporter. A digest of the protocol: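 Cell-based TRANS-format assay in HepG2: exogenous chimeric GAL4 reporter units transiently expressed, compounds applied 24 h. Reporter mRNA detected by RT-PCR plus capillary electrophoresis; this readout is an internal background marker.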

The target of test [8] is Nuclear receptor subfamily 4 group A member 2 (Homo sapiens) (UniProt P43354). The test is described as follows: ATG_NURR1_TRANS: Attagene TRANS-FACTORIAL HepG2 Assay for human Nuclear Receptor Related Protein 1 (NURR1) (AID 2282985). To be noted: HepG2 Attagene TRANS reporter, mRNA readout. In a few lines:
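Measures transcriptional activation by an exogenous NR-Gal4 chimera in transfected HepG2 liver cells. After 24 h, reporter RNA is reverse-transcribed, amplified and resolved by capillary electrophoresis; DMSO defines baseline.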

Test [9] deals with Transcriptional activator Myb (Homo sapiens) (UniProt P10242). The test is described as follows: ATG_Myb_CIS: Attagene CIS-FACTORIAL HepG2 Assay for human Myeloblastosis (Myb) Proto-Oncogene Transcription Factor (AID 2282986; active means hit-call score of the fitted dose curve at least 0.9, where 1 is the maximum; inactive means score below 0.9). The conditions noted are these: HepG2 Attagene CIS-FACTORIAL Myb reporter transcription; actives raise or lower the signal. A digest of the protocol: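 Endogenous transcription factor activity at a Myb-responsive cis element is reported in human liver HepG2 cells after 24 h chemical treatment. Reporter mRNA is detected by RT-PCR and capillary electrophoresis fluorescence, with DMSO as baseline.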

The target in test [10] is Hepatocyte nuclear factor 4-alpha (Homo sapiens) (UniProt P41235). Description: ATG_HNF4a_TRANS: Attagene TRANS-FACTORIAL HepG2 Assay for human Hepatocyte Nuclear Factor 4 alpha (HNF4a) (AID 2282982). The conditions noted are these: HepG2 HNF4a transactivation reporter, mRNA readout. A digest of the protocol:
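Multiplexed reporter assay: transfected HepG2, 24 h exposure, total RNA → oligo(dT) RT → PCR → 6-FAM extension → HpaI digest → CE fluorescence. DMSO = negative control.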

Inconclusive results are not listed. Calls of active or inactive are those of the source. How the source made its calls, unless noted: active means hit-call score of the fitted dose curve at least 0.9, where 1 is the maximum; inconclusive means response in the unintended direction; inactive means score below 0.9.

By AC50 is commonly meant the concentration giving half of the maximal activity seen.

Chain of Oxysterols receptor LXR-beta (Homo sapiens) (P55055 whole entry, looked up, the tested form may be a part): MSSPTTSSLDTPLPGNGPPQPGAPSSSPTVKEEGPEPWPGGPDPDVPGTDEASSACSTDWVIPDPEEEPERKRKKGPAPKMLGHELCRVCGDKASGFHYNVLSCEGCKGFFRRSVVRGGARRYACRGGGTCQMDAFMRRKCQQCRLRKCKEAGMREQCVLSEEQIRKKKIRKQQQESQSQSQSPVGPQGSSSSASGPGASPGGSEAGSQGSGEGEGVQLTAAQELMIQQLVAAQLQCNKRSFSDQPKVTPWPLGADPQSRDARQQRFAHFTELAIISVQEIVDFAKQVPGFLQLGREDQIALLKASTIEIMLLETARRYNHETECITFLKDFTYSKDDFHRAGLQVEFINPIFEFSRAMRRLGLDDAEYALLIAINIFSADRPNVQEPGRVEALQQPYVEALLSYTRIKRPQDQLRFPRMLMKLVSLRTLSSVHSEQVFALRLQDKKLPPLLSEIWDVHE
Chain of Transcriptional activator Myb (Homo sapiens) (P10242 whole entry, looked up): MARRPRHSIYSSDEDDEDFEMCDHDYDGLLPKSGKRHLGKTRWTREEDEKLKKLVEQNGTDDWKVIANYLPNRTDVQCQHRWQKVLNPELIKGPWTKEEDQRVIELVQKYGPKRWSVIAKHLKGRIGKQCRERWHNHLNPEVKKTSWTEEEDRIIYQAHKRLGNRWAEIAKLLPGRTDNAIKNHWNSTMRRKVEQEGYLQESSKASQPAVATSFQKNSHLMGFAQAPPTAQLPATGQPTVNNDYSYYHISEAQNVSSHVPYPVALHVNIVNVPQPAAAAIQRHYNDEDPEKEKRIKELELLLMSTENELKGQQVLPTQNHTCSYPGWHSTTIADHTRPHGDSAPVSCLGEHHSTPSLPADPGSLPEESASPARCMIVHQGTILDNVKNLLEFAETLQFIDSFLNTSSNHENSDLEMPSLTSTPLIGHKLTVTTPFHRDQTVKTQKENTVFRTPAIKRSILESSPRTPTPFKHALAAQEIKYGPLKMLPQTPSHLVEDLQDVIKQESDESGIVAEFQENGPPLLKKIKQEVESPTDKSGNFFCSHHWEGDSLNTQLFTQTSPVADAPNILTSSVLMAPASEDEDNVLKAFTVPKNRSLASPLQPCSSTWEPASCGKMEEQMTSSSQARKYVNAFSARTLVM
Chain of Glucocorticoid receptor (Homo sapiens) (P04150 whole entry, looked up): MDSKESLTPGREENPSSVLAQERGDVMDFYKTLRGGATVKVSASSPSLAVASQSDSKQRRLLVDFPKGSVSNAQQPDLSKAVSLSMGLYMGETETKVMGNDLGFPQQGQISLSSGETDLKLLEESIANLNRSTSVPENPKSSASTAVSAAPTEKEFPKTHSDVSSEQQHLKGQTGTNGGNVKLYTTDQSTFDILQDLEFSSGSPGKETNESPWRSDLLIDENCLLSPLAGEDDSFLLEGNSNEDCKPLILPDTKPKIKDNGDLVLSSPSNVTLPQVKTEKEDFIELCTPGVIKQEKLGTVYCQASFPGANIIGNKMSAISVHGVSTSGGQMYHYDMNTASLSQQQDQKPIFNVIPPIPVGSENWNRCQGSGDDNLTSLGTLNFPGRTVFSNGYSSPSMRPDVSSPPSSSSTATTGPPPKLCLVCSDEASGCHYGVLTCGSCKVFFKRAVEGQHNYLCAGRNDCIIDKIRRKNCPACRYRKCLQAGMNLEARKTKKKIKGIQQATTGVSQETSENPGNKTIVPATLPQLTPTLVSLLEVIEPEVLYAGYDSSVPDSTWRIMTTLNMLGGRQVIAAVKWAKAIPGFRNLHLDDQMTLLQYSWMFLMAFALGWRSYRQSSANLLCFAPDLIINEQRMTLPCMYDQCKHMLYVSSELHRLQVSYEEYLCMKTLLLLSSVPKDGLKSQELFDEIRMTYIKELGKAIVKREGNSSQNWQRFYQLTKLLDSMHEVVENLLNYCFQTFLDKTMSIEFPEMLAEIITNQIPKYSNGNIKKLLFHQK
Chain of Nuclear receptor subfamily 4 group A member 2 (Homo sapiens) (P43354 whole entry, looked up, the tested form may be a part): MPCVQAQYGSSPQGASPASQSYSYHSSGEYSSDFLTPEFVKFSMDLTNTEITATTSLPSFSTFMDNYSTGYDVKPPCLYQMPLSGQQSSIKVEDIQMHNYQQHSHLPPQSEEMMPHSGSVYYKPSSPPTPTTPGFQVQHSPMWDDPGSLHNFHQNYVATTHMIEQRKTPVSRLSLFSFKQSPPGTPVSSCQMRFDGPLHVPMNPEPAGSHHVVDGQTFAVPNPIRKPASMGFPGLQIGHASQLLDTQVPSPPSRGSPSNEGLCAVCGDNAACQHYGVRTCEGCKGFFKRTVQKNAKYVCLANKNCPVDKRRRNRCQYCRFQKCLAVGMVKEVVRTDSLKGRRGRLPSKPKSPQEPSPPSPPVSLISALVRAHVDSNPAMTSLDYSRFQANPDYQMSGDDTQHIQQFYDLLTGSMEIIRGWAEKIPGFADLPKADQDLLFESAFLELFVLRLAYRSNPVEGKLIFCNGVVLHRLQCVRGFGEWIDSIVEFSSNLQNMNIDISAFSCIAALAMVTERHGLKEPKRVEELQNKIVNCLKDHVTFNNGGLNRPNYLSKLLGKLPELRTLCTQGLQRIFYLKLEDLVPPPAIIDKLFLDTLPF
Chain of Oxysterols receptor LXR-alpha (Homo sapiens) (Q13133 whole entry, looked up): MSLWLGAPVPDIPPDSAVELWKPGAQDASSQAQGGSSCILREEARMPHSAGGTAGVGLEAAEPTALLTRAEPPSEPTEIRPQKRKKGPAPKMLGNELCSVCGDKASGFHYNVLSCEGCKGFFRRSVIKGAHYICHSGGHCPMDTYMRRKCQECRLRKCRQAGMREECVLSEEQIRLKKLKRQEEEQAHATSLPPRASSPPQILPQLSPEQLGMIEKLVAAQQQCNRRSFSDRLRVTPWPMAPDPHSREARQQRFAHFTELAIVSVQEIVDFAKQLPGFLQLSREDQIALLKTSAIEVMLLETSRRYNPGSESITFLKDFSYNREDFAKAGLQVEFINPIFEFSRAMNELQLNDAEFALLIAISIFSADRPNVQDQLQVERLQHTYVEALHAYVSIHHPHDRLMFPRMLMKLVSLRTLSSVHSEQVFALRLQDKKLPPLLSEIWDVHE
Chain of Bile acid receptor (Homo sapiens) (Q96RI1 whole entry, looked up, the tested form may be a part): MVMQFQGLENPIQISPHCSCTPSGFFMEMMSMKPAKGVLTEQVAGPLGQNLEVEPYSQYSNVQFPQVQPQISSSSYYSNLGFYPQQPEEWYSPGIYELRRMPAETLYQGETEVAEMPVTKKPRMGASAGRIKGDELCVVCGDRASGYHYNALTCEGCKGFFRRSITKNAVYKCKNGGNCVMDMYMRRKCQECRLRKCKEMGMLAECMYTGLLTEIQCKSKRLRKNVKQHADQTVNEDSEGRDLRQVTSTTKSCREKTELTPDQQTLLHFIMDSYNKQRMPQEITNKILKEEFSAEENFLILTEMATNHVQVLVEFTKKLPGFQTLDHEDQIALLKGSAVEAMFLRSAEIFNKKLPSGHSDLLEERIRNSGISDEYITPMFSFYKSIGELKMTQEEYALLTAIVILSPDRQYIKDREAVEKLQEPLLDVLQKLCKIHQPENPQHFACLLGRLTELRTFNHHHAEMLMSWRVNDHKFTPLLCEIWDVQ
Chain of Hepatocyte nuclear factor 4-alpha (Homo sapiens) (P41235 whole entry, looked up): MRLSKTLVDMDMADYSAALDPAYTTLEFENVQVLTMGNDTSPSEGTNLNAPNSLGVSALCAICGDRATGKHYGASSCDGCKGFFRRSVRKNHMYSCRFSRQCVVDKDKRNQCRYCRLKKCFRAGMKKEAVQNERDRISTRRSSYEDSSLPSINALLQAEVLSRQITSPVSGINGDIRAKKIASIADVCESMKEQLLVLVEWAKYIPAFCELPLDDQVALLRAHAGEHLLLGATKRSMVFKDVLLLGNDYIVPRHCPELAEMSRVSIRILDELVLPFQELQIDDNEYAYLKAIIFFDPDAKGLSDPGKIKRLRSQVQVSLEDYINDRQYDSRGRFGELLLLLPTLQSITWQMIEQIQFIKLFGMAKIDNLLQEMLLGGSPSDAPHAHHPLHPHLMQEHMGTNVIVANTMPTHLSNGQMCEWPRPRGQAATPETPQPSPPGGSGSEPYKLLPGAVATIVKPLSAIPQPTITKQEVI
Chain of Estrogen-related receptor gamma (Homo sapiens) (P62508 whole entry, looked up, the tested form may be a part): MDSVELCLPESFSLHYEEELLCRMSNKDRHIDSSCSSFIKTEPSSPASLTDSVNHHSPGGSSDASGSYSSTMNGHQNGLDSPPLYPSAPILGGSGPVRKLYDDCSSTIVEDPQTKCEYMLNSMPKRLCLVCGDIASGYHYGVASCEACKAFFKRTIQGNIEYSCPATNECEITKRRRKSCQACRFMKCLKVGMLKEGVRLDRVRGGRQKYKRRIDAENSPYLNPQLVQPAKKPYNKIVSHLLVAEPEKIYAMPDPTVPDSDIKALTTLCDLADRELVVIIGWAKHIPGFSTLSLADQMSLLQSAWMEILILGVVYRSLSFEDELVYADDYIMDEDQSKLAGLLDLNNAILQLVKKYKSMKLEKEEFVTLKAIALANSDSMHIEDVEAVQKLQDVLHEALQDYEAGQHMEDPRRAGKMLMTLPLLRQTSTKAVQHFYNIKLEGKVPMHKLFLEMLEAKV

`Nc1nc(N)nc(NC2CC2)n1`: the result in [1], in [2], in [3], in test [4], in test [5] and in test [6] was inactive. Besides, the compound was called inactive in [7], in test [8] and in test [9].

Take `CCOP(=S)(OCC)OC(Cl)C(Cl)(Cl)Cl` (configuration not stated): the compound was called inactive in test [1], in test [4], in test [5], in [10], in [6] and in test [7]. Besides, the outcome in test [8] and in test [9] was inactive.

Consider `CCCSP(=O)(OCC)SCCC`, for which the compound was called inactive in [2], in [3], in test [4], in [5], in test [8] and in test [9].

`CCCSP(=O)(OCC)Oc1ccc(Br)cc1Cl` (configuration not stated): the call in test [3], in test [4], in test [5], in test [6], in test [7] and in [8] was inactive. Besides, the compound was called inactive in test [9].

Take `CCCCOC(=O)c1ccccc1C(=O)O`: the outcome in [4], in test [5], in test [10], in test [7] and in test [9] was inactive.

`CSc1nnc(C(C)(C)C)c(=O)n1N`: the compound was classed as inactive in test [5], in [10], in test [6], in [8] and in [9].

Regarding `CSc1nc(NC(C)C)nc(NC(C)C)n1`, the call in test [4], in test [5], in test [7], in [8] and in test [9] was inactive.

As to `O=C(O)c1cc(Oc2ccc(C(F)(F)F)cc2Cl)ccc1[N+](=O)[O-]`, the compound was called inactive in [2], in test [5], in test [10], in test [7] and in [9].

For `COP(=O)(OC)SCn1c(=O)oc2cc(Cl)cnc21`, the call in test [2], in test [5] and in [9] was inactive.

With `CCOP(=S)(OCC)Oc1ccc([N+](=O)[O-])cc1`, the compound was classed as inactive in test [2], in test [5], in test [10], in [6], in test [8] and in [9].

`C[N+]1(C)CCCCC1`: the compound was classed as inactive in test [4], in test [5], in [10], in test [8] and in [9].

As for `FC(F)C(F)(F)OCC(Cn1cncn1)c1ccc(Cl)cc1Cl` (configuration not stated), the result in test [5], in test [6], in [8] and in [9] was inactive.

Turning to `CNC(=O)Oc1cccc2c1OC(C)(C)O2`, the compound was called inactive in test [3], in [4], in test [5], in [6], in test [7] and in [9].

With `CCc1cnc(C2=NC(C)(C(C)C)C(=O)N2)c(C(=O)O)c1` (configuration not stated), the compound was classed as inactive in test [2], in test [4], in test [5], in test [6] and in [9].

For the compound `Cc1cc(C2CC2)nc(Nc2ccccc2)n1`, the result in test [3], in [4], in [5], in test [10], in test [6] and in test [7] was inactive. Moreover, the outcome in test [8] was inactive. In addition, the AC50 in [9] was 79.1 µM (active).

In the case of `CCCOCC(=Nc1ccc(Cl)cc1C(F)(F)F)n1ccnc1`, the compound was classed as inactive in [3], in [5], in test [10], in test [6], in test [7] and in test [9].

For `CC(C)N(C(=O)SCC(Cl)=C(Cl)Cl)C(C)C`, the figures for the AC50 in test [4] and in [5] were 29.1 µM (active) and 20.1 µM (active), respectively. The call in test [10], in [6], in test [7], in test [8] and in test [9] was inactive.

For the compound `CCCOc1nn(C(=O)NS(=O)(=O)c2ccccc2C(=O)OC)c(=O)n1C`, the outcome in [2], in test [5], in test [10], in [8] and in [9] was inactive.

Turning to `CC(Oc1cccc(Cl)c1)C(=O)O` (configuration not stated), the compound was called inactive in test [2], in test [5], in test [7], in [8] and in test [9].

Take `CC(C)[C@H](C(=O)O[C@H](C#N)c1cccc(Oc2ccccc2)c1)c1ccc(Cl)cc1`: the result in test [10] and in test [9] was inactive.

For `CN(C)C(=O)Nc1cccc(C(F)(F)F)c1`, the outcome in [5], in [7] and in [9] was inactive.

In the case of `O=c1ccc(=O)[nH][nH]1`, the compound was called inactive in test [4], in test [5], in [10], in [6], in test [7] and in [8]. Further, the compound was called inactive in test [9].

For `CN(C)[C@@H]1C(=O)C(C(N)=O)=C(O)[C@@]2(O)C(=O)C3=C(O)c4c(O)cccc4[C@@](C)(O)[C@H]3[C@H](O)[C@@H]12`, the compound was classed as inactive in test [4], in [5], in [10], in test [6], in test [7] and in test [8]. In addition, the result in test [9] was inactive.

As for `CN(C)NC(=O)CCC(=O)O`, the result in [4], in test [5], in test [6], in [7], in test [8] and in test [9] was inactive.

For `CC[C@H](C)[C@H]1O[C@]2(C=C[C@@H]1C)C[C@@H]1C[C@@H](C/C=C(\C)[C@@H](O[C@H]3C[C@H](OC)[C@@H](O[C@H]4C[C@H](OC)[C@@H](NC)[C@H](C)O4)[C@H](C)O3)[C@@H](C)/C=C/C=C3\CO[C@@H]4[C@H](O)C(C)=C[C@@H](C(=O)O1)[C@]34O)O2`, the call in [4], in test [5], in [10], in test [7] and in test [9] was inactive.

As for `CCC(=O)Nc1ccc(Cl)c(Cl)c1`, the outcome in test [4], in test [5], in test [10], in test [6], in test [7] and in test [8] was inactive. Moreover, in test [9], the result was inactive.

For `S=C1NCCN1`, the result in [4], in [5], in test [10], in test [6], in [7] and in test [8] was inactive. In addition, the result in [9] was inactive.

As to `C[Si](Cn1cncn1)(c1ccc(F)cc1)c1ccc(F)cc1`, the compound was classed as inactive in [4], in [5], in test [10], in test [6], in [7] and in [8]. Also, the compound was called inactive in [9].

With `CON=C(C(=O)OC)c1ccccc1CON=C(C)c1cccc(C(F)(F)F)c1`, the result in [4], in test [5], in [10], in test [7] and in test [9] was inactive.

Take `CCOC(=O)CC(SP(=O)(OC)OC)C(=O)OCC` (configuration not stated): the result in test [2], in test [4], in [5] and in test [9] was inactive.

Turning to `CC(C1CC1)C(O)(Cn1cncn1)c1ccc(Cl)cc1` (configuration not stated), the compound was called inactive in test [4], in test [5], in test [7], in test [8] and in test [9].

Take `CCC(CC)Nc1c([N+](=O)[O-])cc(C)c(C)c1[N+](=O)[O-]`: the outcome in [3], in [5], in test [6], in test [7], in test [8] and in test [9] was inactive.

As for `CNc1cnn(-c2cccc(C(F)(F)F)c2)c(=O)c1Cl`, the compound was called inactive in test [2], in [4], in test [5], in [6] and in [9].

As to `CCOP(=S)(OCC)SCCSCC`, the compound was called inactive in test [5], in test [10], in test [6] and in [9].

In the case of `CCOP(=S)(OCC)Oc1cc(C)nc(C(C)C)n1`, the outcome in test [2], in test [4], in test [5], in [6], in test [8] and in test [9] was inactive.

As for `C#CC(C)(C)NC(=O)c1cc(Cl)cc(Cl)c1`, the compound was classed as inactive in test [4], in test [5], in test [6], in [7], in test [8] and in [9].

For `CCOP(=O)(SC(C)CC)N1CCSC1=O` (configuration not stated), the compound was called inactive in [5], in [10], in [7] and in test [9].

As for `CC(=NC#N)N(C)Cc1ccc(Cl)nc1`, the call in test [4], in [5], in test [10], in [6], in test [7] and in test [8] was inactive. In addition, the call in test [9] was inactive.

For the compound `CCOP(=O)(OCC)Oc1cc(C)nc(C(C)C)n1`, the call in test [6], in test [7], in [8] and in test [9] was inactive.
